Compounds with a hit are over-represented: about 2.1% of the library has one in this group of screens.
eIF4H FP inh: human eIF4H binding inhibitors, primary screen, translation initiation inhibitor project, biochemical, uHTS, fluorescence polarization; Eukaryotic translation initiation factor 4H (Homo sapiens), Q15056; eIF4H fluorescence polarization binding assay; inhibition, % at 35 µM; 290,000 compounds, 0.94% hits; AID 2012, 2009;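 further: calls also rest on retests at 20 µM and on dose response follow-up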
PABP polyA inh: PABP poly(A) RNA binding inhibitors, primary screen, biochemical, fluorescence polarization, uHTS. Polyadenylate-binding protein 1 (Homo sapiens), P11940. inhibition, % at 35 µM. 290,000 compounds, 1% hits. AID 2014, 2009;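 further: calls also rest on retests at 20 µM and on dose response follow-up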
CendR NRP1 mod: modulators of CendR peptide binding to NRP-1, primary screen, biochemical, fluorescence polarization, uHTS. Neuropilin-1 (Homo sapiens), O14786. FAM-RPARPAR peptide binding to NRP-1. AID 602438, 2012. inhibition, % at 25 µM. 360,000 compounds, 0.85% hits;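 active means inhibition or corrected inhibition above about 18%, plus a signal ratio from 0.5 to 1.5, limit read from the data, passing the limit was not always enough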
Target sequence (O14786 whole entry, looked up): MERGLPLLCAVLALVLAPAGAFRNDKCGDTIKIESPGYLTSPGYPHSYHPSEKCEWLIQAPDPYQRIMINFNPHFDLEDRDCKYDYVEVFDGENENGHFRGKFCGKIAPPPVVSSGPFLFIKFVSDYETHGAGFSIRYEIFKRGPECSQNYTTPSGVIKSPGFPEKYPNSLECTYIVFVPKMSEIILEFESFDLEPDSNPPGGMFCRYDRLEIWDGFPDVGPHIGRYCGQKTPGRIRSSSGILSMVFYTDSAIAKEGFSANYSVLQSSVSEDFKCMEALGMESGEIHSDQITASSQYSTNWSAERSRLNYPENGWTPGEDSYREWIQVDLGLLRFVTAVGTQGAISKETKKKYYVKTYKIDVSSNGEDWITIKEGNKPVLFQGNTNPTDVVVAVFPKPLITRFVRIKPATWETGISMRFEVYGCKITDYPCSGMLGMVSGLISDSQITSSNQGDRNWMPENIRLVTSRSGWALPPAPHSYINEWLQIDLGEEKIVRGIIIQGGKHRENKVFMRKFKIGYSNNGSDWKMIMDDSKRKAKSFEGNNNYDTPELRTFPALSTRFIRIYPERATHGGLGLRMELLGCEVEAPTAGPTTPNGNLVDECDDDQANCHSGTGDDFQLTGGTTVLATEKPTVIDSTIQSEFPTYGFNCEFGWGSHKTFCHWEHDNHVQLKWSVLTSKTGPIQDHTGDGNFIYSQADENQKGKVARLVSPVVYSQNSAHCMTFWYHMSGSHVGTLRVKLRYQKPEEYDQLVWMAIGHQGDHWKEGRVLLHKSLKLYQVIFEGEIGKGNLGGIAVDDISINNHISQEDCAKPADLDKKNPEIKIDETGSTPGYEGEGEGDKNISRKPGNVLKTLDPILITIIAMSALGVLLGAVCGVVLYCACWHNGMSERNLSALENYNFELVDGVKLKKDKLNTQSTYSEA
MLLE-PAM2 inh: inhibitors of PABP1 MLLE–PAM2 peptide binding, primary screen, biochemical, fluorescence polarization, FITC-PAM2, GST-MLLE; Polyadenylate-binding protein 1 (Homo sapiens), P11940; inhibition, % at 20 µM; 360,000 compounds, 0.36% hits; AID 588489, 2011; in the data active means inhibition above about 35%, passing the limit was not always enough;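 further: plate controls were DMSO wells with GST-MLLE for no effect and wells lacking GST-MLLE protein for full effect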
Starred values were filed as active, the others as inactive; u = inconclusive; x = not tested or not shown; + = active, no number. Unless noted, how the calls were made is not given here.

SMILES	eIF4H FP inh	PABP polyA inh	CendR NRP1 mod	MLLE-PAM2 inh
O=C(O)C1=CC2C=C(Cl)C=CC2OC1=O (stereo unspecified)	x	x	4	-7
COc1cc(C(=O)n2nc(C)cc2C)ccc1O	4	4	33*	2
COc1ccc(OC)c(NC(=O)CSc2sc3c(O)cc(=O)[nH]c3c2C#N)c1	18	23	-43	-21
Cn1c(CCC(=O)O)nc2cc(S(=O)(=O)N3CCCCC3)ccc21	x	x	19	39*
Cc1c(NC(=O)Cn2nc(C(=O)O)c3ccccc3c2=O)c(=O)n(-c2ccccc2)n1C	-13	-1	15	-7
Cc1ccccc1NC(=O)CSc1ccsc1[N+](=O)[O-]	u	32*	5	7
Cc1nonc1C(=O)N/N=C/c1ccc([N+](=O)[O-])o1	89*	32*	3	0
COc1cc(-c2nnc(SCC(=O)Nc3ccc(C(=O)O)cc3)o2)cc(OC)c1OC	x	x	31*	1
O=c1c2ccccc2sn1-c1ccccc1	-4	9	-4	46*
COC(=O)C1=C(NC(=O)c2ccc(C)c(C)c2)CCS1	1	0	-12	39*
S=c1nc(-c2ccccn2)c(-c2ccccn2)n[nH]1	x	x	0	8
COc1cc(C(=S)N2CCOCC2)ccc1OC(=O)c1cc([N+](=O)[O-])c(C)c([N+](=O)[O-])c1	12	-10	3	13
O=C(NC(=S)NCCO)c1cn(-c2ccccc2)nc1-c1ccccc1	-4	4	-4	50*
COc1cccc(CN2CCNC(=O)C2CC(=O)N2CCCCO2)c1OC (stereo unspecified)	4	0	-4	17
CSc1ccccc1NC(=O)CN(C)C(=O)c1ccc(-n2cccn2)cc1	x	x	-1	4
Cc1ccccc1NC(=O)CCC(=O)OCC(=O)c1ccc(-c2ccccc2)cc1	-10	2	27*	16
CCCCCC1CCC(C(=O)O)CC1 (stereo unspecified)	-1	5	-3	0
O=C(NNS(=O)(=O)c1ccccc1)c1cccnc1	-8	-5	7	-13
CC1(C(=O)NCC2CCOCC2)Cc2c(-c3cccc(C(F)(F)F)c3)ccnc2O1 (stereo unspecified)	x	x	7	0
Cc1cc(N/C(=N/S(=O)(=O)c2cc(F)ccc2F)c2ccccc2)n(-c2ccccc2)n1	-9	-6	27*	6
Cc1c(C(=O)N2CCN(S(=O)(=O)c3cc(F)ccc3F)CC2)oc2ccccc12	x	x	0	-56
COC(=O)CCCn1cc(CN2CC(N3CCN(Cc4ccccc4F)CC3)CS2(=O)=O)nn1 (stereo unspecified)	x	x	6	x
COc1ccc(-n2nnnc2SCC(=O)NCc2ccco2)cc1OC	5	-6	2	-10
COc1ccc(C(=O)NCCS(=O)(=O)N(C)C2CCCCC2)cc1	x	x	0	20
Cc1cccc(C(=O)N/C(=C\c2ccc(C)o2)C(=O)O)c1	1	-5	7	6
SMILES	eIF4H FP inh	PABP polyA inh	CendR NRP1 mod	MLLE-PAM2 inh
COc1ccc(NC(=O)CN2CCCN(S(=O)(=O)c3ccc(F)cc3)CC2)cc1	7	-7	0	1
Cc1ccc(O)c(NC(=O)c2cc(C)no2)c1	-11	-3	-4	-4
CCOc1ccccc1NC(=O)C(Sc1ccccc1)c1ccccc1 (stereo unspecified)	2	-3	27*	6
Fc1cccc(Nc2nc(N3CCOCC3)nc(N3CCOCC3)n2)c1	-3	-5	5	14
Cc1ccc(S(=O)(=O)N/N=C\c2cn(CC(N)=O)c3ccccc23)cc1C	2	6	25*	-16
Nc1nc(-c2ccc(Br)s2)c(Br)s1	-10	20	30*	11
CC(C)NC(=O)c1c(CSc2ccc(Cl)cc2)noc1C(=O)NCc1ccccc1	x	x	13	11
Cc1cccc(N2CCN(C(C(=O)NCc3ccccc3)c3ccc(F)cc3)CC2)c1C (stereo unspecified)	x	x	-2	x
CCN1C=C(Cc2ccc(F)cc2)C2=C(C1)C(c1ccc(F)cc1)C(C#N)=C(N)O2 (stereo unspecified)	42	36	-7	5
CC(=O)OCC(=O)[C@@]1(O)CC[C@H]2[C@@H]3C[C@H](C)C4=CC(=O)C=C[C@]4(C)[C@H]3[C@@H](O)C[C@@]21C	7	0	3	4
COC(=O)c1scc2c(=O)cc(C(F)(F)F)[nH]c12	48	36	2	56*
O=C(CSc1nnc(C2CC2)n1-c1ccccc1)N1CCNC1=O	x	x	20*	16
COc1cccc(CC(NC(C)=O)C(=O)NC2CCN(C(=O)c3ccc(Cl)cc3)CC2)c1 (stereo unspecified)	-2	9	19*	7
CCCSc1nc(C)c(-c2csc(C(C#N)=C3CCCC3)n2)cc1C#N	59*	8.1*	-26	-27
O=c1c(-c2ccccc2)coc2c(CN3CCCCC3)c(O)ccc12	3	-1	14	8
CC(=O)N1CCN(S(=O)(=O)c2cccc(C(=O)NNC(=O)Cn3ccc(C(F)(F)F)n3)c2)CC1	x	x	28*	16
COc1ccc(C(=O)Nc2c(F)c(F)c(F)c(F)c2F)c(OC)c1	-1	-5	20*	0
CN(C)Cc1c(C(=O)N/N=C/CCc2ccccc2)nnn1-c1nonc1N	11	6	-6	-17
OCCC1CN(Cc2nc3ccc(F)cc3[nH]2)CCN1C1CCCC1 (stereo unspecified)	-2	-5	-2	3
O=C(COc1ccc2ccc(=O)oc2c1)NCCCN1CCCC1=O	-6	-2	8	12
Cc1ccccc1NC(=O)c1nc2nccc(C)n2n1	+	62	-16	9
CC(=O)Nc1ccc(CNc2nc(NCC3CC3)nc3ccsc23)cc1	x	x	-6	5
O=C(O)Cn1c(O)c(C2=c3ccccc3=NC2=O)sc1=O	4	4	-71	6
COc1ccc(OC)c(S(=O)(=O)N2CCCCC2C(=O)N2CCN(c3ccccn3)CC2)c1 (stereo unspecified)	5	-3	1	38*
Fc1ccc(C2Nc3cccc4cccc(c34)N2)cc1	53*	40*	21	5
SMILES	eIF4H FP inh	PABP polyA inh	CendR NRP1 mod	MLLE-PAM2 inh
Cc1c(Cl)cccc1-c1ccc(/C=N/n2cnnc2)o1	-2	3	-7	9
CC1(N2CCCCC2)C(=O)c2ccccc2C1=O	+	50*	-2	10
CCOc1ccc(S(=O)(=O)N2CCC(C(=O)NCc3cccnc3)CC2)cc1C	-16	-6	10	0
CC1CN(Cc2c(O)ccc3c(=O)c(-c4ccccc4)coc23)CC(C)O1 (stereo unspecified)	-4	-10	38*	2
C=C1CCN([C@@H](Cc2ccccc2)C(=O)Nc2ccc(OC)cc2)S(=O)(=O)c2ccccc21	x	x	27*	-4
Cc1sc(/N=C/c2c(O)ccc3ccccc23)c(C#N)c1C	5	8	x	x
